Assay outcomes deposited in PubChem by several laboratories.
An excerpt weighted towards active compounds, which were near 5.7% of everything screened.
Myeloid diff MLP – compounds promoting myeloid differentiation; ER-HoxA9 myeloid progenitors, lysozyme-GFP differentiation, flow cytometry; calls only at 10 µM; actives 1% (n = 360,000);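 active means normalized GFP-positive differentiation at or above the plate's own cutoff, the solvent-only control mean plus 3 SD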;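 further: cells exposed to compound for four days before flow analysis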
GRIN3A LBD mod – modulators (binders) of human NR3A ligand-binding domain; actives 2.5% (n = 340,000); Tm shift relative to glycine control, % at 25 µM; AID 1259313; NR3A LBD differential scanning fluorimetry, Tm shift; 0% = protein alone, 100% = glycine-bound protein;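 active means melting temperature shift of at least 10% of the positive control shift, at one fixed dose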
FAS TE block – FAS thioesterase (human) inhibition; P49327; inhibition, % at 15 µM; recombinant FAS-TE, OMFH fluorogenic substrate, fluorescence endpoint; actives 0.67% (n = 360,000);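 active means compounds whose normalised, plate-corrected inhibition of enzyme fluorescence in the single-dose primary screen is 50% or more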;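 further: 0% = DMSO with enzyme and 100% = substrate without enzyme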
MPTP inh – inhibitors of mitochondrial permeability transition pore; isolated mouse mitochondria, Ca2+ swelling absorbance, 30 min; inhibition, % at 10 µM; actives 1.4% (n = 360,000); AID 602449;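 active means inhibition of 50% or more, scaled per plate between neutral and stimulator controls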;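 further: 0% = DMSO wells given calcium and 100% = 1 mM EGTA wells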
rCAG RNA binder – binds r(CAG) RNA repeats. r(CAG) RNA repeat, TO-PRO-1 dye displacement fluorescence. inhibition, % at 3 µM. actives 1.3% (n = 370,000);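 active means inhibition above the plate cutoff, the mean of all test compounds on that plate plus 3 SD, cut at about 35% in these data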;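 further: 0% = DMSO alone and 100% = 100 µM mitoxantrone as full dye displacement; higher means more dye released from RNA so lower well fluorescence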
* = called active by the depositor; i = inactive; . = no result shown; + = active, no number.

SMILES	Myeloid diff MLP	GRIN3A LBD mod	FAS TE block	MPTP inh	rCAG RNA binder
C=CCn1nnnc1SCC(=O)Nc1cccc(C(F)(F)F)c1	+	16*	-2	1	-3
COCC1CCCN(C(=O)c2ccc(OC3CCN(Cc4ccccn4)CC3)cc2)C1 (stereo not given)	i	0	-3	1	-12
O=C(NC1CCCCC1)C(c1ccncc1)N(C(=O)c1csnn1)c1cccc(F)c1 (stereo not given)	i	0	-4	-1	3
O=C(N/N=C1\CC2CC=CC12)c1ccc(Br)cc1 (stereo not given)	i	-1	-2	-2	0
O=C(Nc1ccc(N2CCCC2)cc1)c1ccc(Br)o1	+	1	-2	2	2
O=C1NC(c2ccc(Cl)c([N+](=O)[O-])c2)Nc2ccccc21 (stereo not given)	i	-1	10	-1	2
CC(=O)Nc1ccc(S(=O)(=O)NC2(C(F)(F)F)NC(=O)N(c3ccc(C)cc3)C2=O)cc1 (stereo not given)	i	10*	-2	-1	4
CC(C)(C)c1ccc(Oc2ccc(N)cn2)cc1	+	0	1	4	-4
COc1ccc(C(=O)Nc2ccc(N3CCCC3)cc2)cc1	+	-1	-10	1	14
CSc1ccccc1OCc1cc(C(=O)N(C)CC2COCCO2)no1 (stereo not given)	i	13*	-5	0	-1
O=C(CCc1c[nH]c2ccccc12)N1CCN(S(=O)(=O)c2ccc(F)cc2)CC1	i	-4	2	-2	2
N#Cc1ccccc1NC(=O)CC1c2ccccc2Oc2ccccc21	i	13*	-4	2	-2
Cc1cccc(-n2nc3c(c2NC(=O)c2ccc(Br)o2)CSC3)c1	i	-9	8	8	25
CSc1nc2ccccc2cc1/C=C(\C#N)c1ccccc1	.	19*	25	-3	8
Oc1ccc(/C=N/Nc2cccc3cccnc23)c(O)c1	i	32*	17	2	21
COc1ccccc1CCNC(=O)Cn1ccc2cc(S(=O)(=O)N3CCC(C)CC3)ccc21	+	-4	17	0	4
O=C(CN1CCN(C(=O)c2ccco2)CC1)Nc1cc(C(F)(F)F)ccc1Cl	i	14*	-7	2	.
COC(=O)c1sccc1NC(=O)c1ccccc1C(=O)O	i	4	-5	2	-1
Cc1cc(NC(=O)c2ccc(Cl)cc2)cc(C)c1OCC(=O)N1CCOCC1	i	13*	0	2	-6
Cc1cc(C)cc(NC(=O)[C@H](Cc2c[nH]c3ccccc23)NC(=O)[C@@H]2Cc3ccccc3CN2)c1	i	2	8	11	7
O=[N+]([O-])c1ccc2nc(-c3ccccc3)cc(-c3ccccc3)c2c1	i	1	18	2	1
CCn1c(COc2ccccc2C)nnc1SCC(=O)N1CCN(c2ccccc2)CC1	i	-4	1	0	-3
Cc1onc(-c2c(F)cccc2Cl)c1C(=O)Nc1cccc(S(=O)(=O)N2CCOCC2)c1	i	1	9	-1	4
C=CCc1cccc(/C=N/NC(=O)CNc2cccc3ccccc23)c1O	i	30*	27	48	13
COC(=O)[C@]12C[C@H](CC(=O)NCCCCc3ccccc3)C(=O)N(CCC3=CCCCC3)C1=C[C@H](C1CCCC1)O[C@@H]2C	.	.	.	.	4
SMILES	Myeloid diff MLP	GRIN3A LBD mod	FAS TE block	MPTP inh	rCAG RNA binder
COc1ccc(NC(=O)c2ccc(NC(=O)CN3CCN(c4ccc(O)cc4)CC3)cc2)cc1	i	17*	0	-2	15
O=C(N/N=C/c1ccco1)c1cc(-c2cccc(Br)c2)nc2ccccc12	i	12*	25	6	22
O=C1NC(=O)C2C3OC(C(Br)C3Br)C12 (stereo not given)	i	.	-9	-1	1
Cc1ccc(-c2nc(-c3nccc4ccccc34)oc2-c2ccccc2)cc1	i	11*	15	0	3
O=[N+]([O-])c1ccc(NN=C(Oc2ccccc2)c2ccc([N+](=O)[O-])cc2)cc1	+	.	-30	22	4
NS(=O)(=O)c1cccc(NC(=O)CSc2nn(-c3ccccc3)c(=S)s2)c1	i	0	4	10	4
CC(C)CN(C(=O)COC(=O)CSc1ccc(Br)cc1)C1CCS(=O)(=O)C1 (stereo not given)	i	1	6	-1	-4
COC(=O)CC#C[C@H](C)[C@@H](NS(C)(=O)=O)C1CCCCC1	.	.	.	.	6
CCn1c2ccccc2c2cc(NC(=O)COC(=O)c3cc(F)ccc3F)ccc21	.	.	.	.	2
COc1ccc2ccccc2c1-c1sc(Nc2ccccc2)n[n+]1-c1ccc(F)cc1	i	-9	-152	45	16
O=C(O)c1ccccc1OC(C(=O)Nc1cc(Cl)cc(Cl)c1)c1ccccc1 (stereo not given)	i	23*	10	20	2
Cc1ccc2[nH]cc(C(=O)CCl)c2c1	i	38*	-9	-1	-2
CCN(CC)S(=O)(=O)c1ccc(OC)c(NC(=O)c2ccc([N+](=O)[O-])cc2)c1	i	5	4	-1	-4
CN1CCN(c2ccccc2NC(=O)c2cc3ccccc3o2)CC1	+	0	-3	2	-4
CO/N=C\CC(=O)Nc1ccc(Cl)cc1Cl	+	-2	-5	0	-3
N=c1n(CCN2CCCCC2)c2ccccc2n1CC(=O)c1cccc([N+](=O)[O-])c1	+	-1	17	4	8
CCN(Cc1ccncc1)C(=O)c1cc(COc2c(F)cccc2F)on1	i	32*	-5	1	-8
COc1ccc(-c2csc(NC(=S)NC(=O)/C=C/c3ccco3)n2)cc1OC	.	13*	6	-2	22
COc1ccc(-c2nc3ccc(C)cn3c2Cc2ccccc2C(F)(F)F)cc1OC	.	.	.	.	2
CC1=C(C#N)c2nc(N)c(C#N)c(C)c2/C1=C\c1ccc(OCC(=O)O)c(Cl)c1	i	-1	14	4	47*
Cn1c(=O)c2c(SCC(=O)Nc3nccs3)nc(C3CC3)nc2n(C)c1=O	+	-3	-3	4	2
O=C(O)c1cccc(Nc2nc3ccccc3nc2NS(=O)(=O)c2cccs2)c1	i	-3	-5	0	14
COc1ccc(N(C)C(=O)c2cc3c(s2)-c2ccccc2S(=O)(=O)C3)cc1	i	-2	47	0	1
O=C(NCCN1CCN(c2cccc(Cl)c2)CC1)Nc1ccccc1	i	-21	-2	1	1
O=C(Nc1ccc2c(c1)OCO2)c1cc(-c2ccc(O)cc2)on1	i	18*	-3	-2	8
COc1ccc(/C=N\NC(=O)c2cccc(F)c2)cc1COc1ccccc1	.	16*	21	10	8
COC(=O)c1sc(S(=O)(=O)N2CCCCC2C)c(C(=O)OC)c1C (stereo not given)	i	1	30	0	0
O=C(C[n+]1cc(Br)cc2ccccc21)c1ccc(Br)cc1	i	0	2	1	11
CC1(C(=O)NS(=O)(=O)c2ccc(C#N)cc2)CCN1C(=O)CC1CCCCC1 (stereo not given)	i	.	7	1	5
Nc1ccc(N2CCCC2)c(S(=O)(=O)Nc2cccc(C(F)(F)F)c2)c1	+	5	-1	-1	18
